eIF4H FP inh – inhibitors of RNA binding by human eIF4H; Q15056; eIF4H fluorescence polarization binding assay; inhibition, % at 35 µM; actives 0.94% (n = 290,000); AID 2012;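 further: calls also rest on retests at 20 µM and on dose response follow-up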
PERK inhibitor – human PERK inhibition, primary cell-based screen | Q9NZJ5 | CHO PERK-DD fusion, SEAP luminescence translation reporter | inhibition, % at 5.6 µM | actives 0.17% (n = 220,000) | AID 1416;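 active means inhibition above the mean inhibition of all tested compounds plus 3 SD, set separately per screening campaign, cut at about 2.9% in these data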;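 further: PERK kinase domain activated by AP20187 dimerizer at 100 nM; 0% = DMSO with dimerizer and 100% = rapamycin at 8.4 µM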
MLLE-PAM2 inh – blocks PAM2 peptide binding to the PABP1 MLLE domain. P11940. GST-MLLE / FITC-PAM2 fluorescence polarization. inhibition, % at 20 µM. actives 0.36% (n = 360,000); in the data active means inhibition above about 35%, passing the limit was not always enough;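 further: plate controls were DMSO wells with GST-MLLE for no effect and wells lacking GST-MLLE protein for full effect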
Target sequence (P11940 whole entry, looked up, the tested form may be a part): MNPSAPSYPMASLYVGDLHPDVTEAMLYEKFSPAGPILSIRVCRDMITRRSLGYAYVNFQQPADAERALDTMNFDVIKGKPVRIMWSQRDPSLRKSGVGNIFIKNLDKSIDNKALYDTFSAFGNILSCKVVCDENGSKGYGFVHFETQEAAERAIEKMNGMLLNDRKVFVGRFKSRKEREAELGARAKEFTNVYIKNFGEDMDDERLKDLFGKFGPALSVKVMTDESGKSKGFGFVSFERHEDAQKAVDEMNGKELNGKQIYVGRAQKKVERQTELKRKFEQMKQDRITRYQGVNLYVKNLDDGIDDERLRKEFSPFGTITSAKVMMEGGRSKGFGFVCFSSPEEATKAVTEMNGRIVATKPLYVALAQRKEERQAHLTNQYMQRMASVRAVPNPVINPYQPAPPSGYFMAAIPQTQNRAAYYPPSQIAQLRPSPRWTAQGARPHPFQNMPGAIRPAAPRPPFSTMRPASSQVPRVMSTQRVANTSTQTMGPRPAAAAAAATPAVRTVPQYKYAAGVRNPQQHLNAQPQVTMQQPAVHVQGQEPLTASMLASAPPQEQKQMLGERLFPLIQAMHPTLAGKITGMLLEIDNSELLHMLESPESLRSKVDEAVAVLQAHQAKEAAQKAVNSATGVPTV
PABP FP inh – blocks human PABP binding to poly(A) RNA; P11940; actives 1% (n = 290,000); AID 2014; fluorescence polarization; inhibition, % at 35 µM;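 further: calls also rest on retests at 20 µM and on dose response follow-up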
GRK2 inh – blocks RNA aptamer binding to human GRK2; P25098; bead flow cytometry, FAM-aptamer displacement from GRK2; inhibition of aptamer binding, % at 10 µM; actives 0.59% (n = 330,000);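 active means inhibition of aptamer binding above 40%, roughly 3 SD of noise, on plates passing a quality check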;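 further: median bead fluorescence of bound FAM aptamer so fluorescent compounds give negative values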
An asterisk follows results filed as active. An excerpt weighted towards active compounds, which were near 1.9% of everything screened. Unless noted, how the calls were made is not given here.

O=C(O)C1C2C=CC(C2)C1C(=O)NCCCN1CCOCC1 (stereo not given) was read as eIF4H FP inh 6, PERK inhibitor 3.0*, MLLE-PAM2 inh 9, PABP FP inh -8 and GRK2 inh 1.
Screening CCOC(=O)c1sc(=S)n(-c2ccc3c(c2)OCO3)c1N returned eIF4H FP inh 1, PERK inhibitor 0, MLLE-PAM2 inh 40*, PABP FP inh 12 and GRK2 inh 0.
For Cc1ccc(NC(=O)COC(=O)CCc2c[nH]c3ccccc23)cc1 the results were MLLE-PAM2 inh -1.
Screening COC(=O)c1ccc(N2NC(=O)/C(=C/c3ccc(-c4ccc(Cl)c(C(=O)O)c4)o3)C2=O)cc1 returned eIF4H FP inh 71*, PERK inhibitor 1, MLLE-PAM2 inh -14 and PABP FP inh 63*.
For COc1ccc(/C=C2\Oc3cc(OCC(=O)N4CCC[C@H]4CO)ccc3C2=O)c(OC)c1 the results were eIF4H FP inh 73, MLLE-PAM2 inh -42, PABP FP inh 17* and GRK2 inh 1.
`O=C(Nc1ccccc1SC(=O)c1ccccc1)c1ccccc1` gave MLLE-PAM2 inh 22.
C[C@H]1[C@H](C)CC[C@]2(C)CC[C@]3(C)C(=CC[C@@H]4[C@@]5(C)CC[C@@H](O)[C@](C)(C(=O)O)[C@@H]5CC[C@]43C)[C@H]12 was read as eIF4H FP inh 18, PABP FP inh 13 and GRK2 inh 2.
Screening C=CCOc1ccc(CN(C)CC(=O)Nc2ccc3c(c2)CCC3)cc1 returned eIF4H FP inh 18, PERK inhibitor 1, MLLE-PAM2 inh -3, PABP FP inh 2 and GRK2 inh 0.
`O=C(/C=C/c1ccc(OCCCF)cc1)Nc1ccnc(-c2ccncc2)n1` gave eIF4H FP inh -3, PERK inhibitor -1, MLLE-PAM2 inh -9, PABP FP inh 0 and GRK2 inh 0.
`CCCn1c(N)c(Sc2ccccc2[N+](=O)[O-])c(=O)n(CCC)c1=O` gave eIF4H FP inh -3, MLLE-PAM2 inh -7, PABP FP inh -4 and GRK2 inh 1.
Screening CC1=NN(c2ccc(N)cc2)C(=O)C1 returned eIF4H FP inh 7, PERK inhibitor 1, MLLE-PAM2 inh 22, PABP FP inh 56* and GRK2 inh 6.
For CC(=O)/C=N/Nc1ccccc1 the results were eIF4H FP inh -6, PERK inhibitor 1, MLLE-PAM2 inh -7, PABP FP inh -4 and GRK2 inh 0.
`C[C@H](NC(=O)N1CCn2c1nc1ccccc12)C(=O)N1CCCCC1` gave eIF4H FP inh -10, MLLE-PAM2 inh 3, PABP FP inh -1 and GRK2 inh 0.
`Cc1cc(C)n(CC2CC(=O)N(c3ccc(F)c(Cl)c3)C2=O)n1` (stereo not given) gave eIF4H FP inh 4, PERK inhibitor -1, MLLE-PAM2 inh 2, PABP FP inh 1 and GRK2 inh 0.
For O=C(Nc1ccccc1)Nc1nnc([C@@H]2C[C@H](O)[C@@H](CO)O2)s1 the results were MLLE-PAM2 inh -6.
`CCc1ccc(NC(=O)CSc2nc(N)c(NC(=O)c3ccc(F)c(F)c3)c(=O)[nH]2)cc1` gave eIF4H FP inh 3, MLLE-PAM2 inh -4, PABP FP inh 10 and GRK2 inh 3.
For COc1cc(OC)cc(C(=O)NNS(=O)(=O)c2ccc(F)cc2)c1 the results were eIF4H FP inh -7, MLLE-PAM2 inh -2, PABP FP inh 0 and GRK2 inh 0.
`C=CCN1C(=O)/C(=C\c2ccc(Cl)cc2)N=C1SCC(=O)NC1CCCCC1` gave eIF4H FP inh 0, PERK inhibitor 0, MLLE-PAM2 inh 40*, PABP FP inh -4 and GRK2 inh 1.
Screening Cc1cc(C(=O)CC#N)c(C)n1-c1ccc(OC(F)F)cc1 returned eIF4H FP inh 8, PERK inhibitor -1, MLLE-PAM2 inh -11, PABP FP inh 11 and GRK2 inh 2.
`COc1ccc(C(=O)O)cc1NC(=S)NC(=O)c1ccc(-c2ccc(Cl)cc2)o1` gave eIF4H FP inh 64, PERK inhibitor 1, MLLE-PAM2 inh 27 and PABP FP inh -15.
CCCCn1c(N)c(N(CCC(C)C)C(=O)c2ccc(C)c(S(=O)(=O)N3CCOCC3)c2)c(=O)[nH]c1=O was read as MLLE-PAM2 inh 2 and GRK2 inh 4.
`CNC(=S)SCCOc1ccccc1` gave eIF4H FP inh -19, PERK inhibitor 1, MLLE-PAM2 inh 36*, PABP FP inh -1 and GRK2 inh 1.
`O=C(/C=C/c1ccco1)N1CCN(c2ncccn2)CC1` gave eIF4H FP inh 44, PERK inhibitor 1, MLLE-PAM2 inh 68*, PABP FP inh -4 and GRK2 inh 10.
For COc1ccc(OC)c(/C=N/NC(=O)CCc2c(C)n[nH]c2C)c1 the results were eIF4H FP inh -3, PERK inhibitor 1, MLLE-PAM2 inh 2, PABP FP inh 8 and GRK2 inh 2.
Screening CC(=O)Oc1ccccc1/C=C/c1ccc2ccccc2[n+]1C returned eIF4H FP inh 18, MLLE-PAM2 inh -114, PABP FP inh 73* and GRK2 inh 0.
`CCOP(=O)(OCC)C(Nc1ccccc1)c1ccc2c(c1)OCO2` (stereo not given) gave MLLE-PAM2 inh -6 and GRK2 inh 2.
O=C(O)CCCCN1C(=O)/C(=C\c2ccc(OCc3ccccc3)c(OCc3ccccc3)c2)SC1=S was read as eIF4H FP inh 8, MLLE-PAM2 inh -4, PABP FP inh -1 and GRK2 inh 100*.
COc1cc(C(CC(=O)N2CCCC2)c2c(OC)cc(OC)c3ccc(=O)oc23)cc(OC)c1OC (stereo not given) was read as eIF4H FP inh 52*, MLLE-PAM2 inh 43*, PABP FP inh 28 and GRK2 inh 7.
Screening COc1nc(NCc2ccco2)nc(N2CCC(C)CC2)n1 returned eIF4H FP inh 8, PERK inhibitor 0, MLLE-PAM2 inh -3, PABP FP inh -6 and GRK2 inh 1.
Nc1nn(S(=O)(=O)c2ccccc2)cc1-c1cccc([N+](=O)[O-])c1 was read as eIF4H FP inh active, PERK inhibitor -1, MLLE-PAM2 inh 10, PABP FP inh 76* and GRK2 inh 0.
`CCNC(=O)COC(=O)c1cc(-c2ccco2)nc2ccccc12` gave eIF4H FP inh 89*, PERK inhibitor 0, MLLE-PAM2 inh -9, PABP FP inh 69* and GRK2 inh 13.
`COc1ccc2c3c([nH]c2c1)C1CC2C(CC(O)C(OC)C2CO)CN1CC3` (stereo not given) gave eIF4H FP inh 47, PERK inhibitor 4.1*, MLLE-PAM2 inh -10, PABP FP inh 9 and GRK2 inh 2.
Screening O=c1[nH]c2cc3ccccc3cc2nc1C(F)(F)F returned eIF4H FP inh 38, PERK inhibitor 0, MLLE-PAM2 inh 41*, PABP FP inh 1 and GRK2 inh 4.
`O=C(CSc1n[nH]c(-c2ccccc2Br)n1)NCCN1C(=O)CSC1=O` gave eIF4H FP inh active, PERK inhibitor 1, MLLE-PAM2 inh -2, PABP FP inh 120 and GRK2 inh 0.
`CC(=O)Nc1ccc(-c2csc(NC(=O)C3CC(=O)N(c4ccc5c(c4)OCCO5)C3)n2)cc1` (stereo not given) gave eIF4H FP inh 60*, PERK inhibitor 1, MLLE-PAM2 inh 19, PABP FP inh 59* and GRK2 inh 3.
Cc1cccc(C(=O)NCC(=O)N2CCN(S(=O)(=O)c3cc(C)ccc3C)CC2)c1 was read as MLLE-PAM2 inh 6 and GRK2 inh 2.

High-throughput results from PubChem.
